35 compounds from PubChem BioAssay can be followed below.

Calls of active or inactive are those of the source.

A short description of one assay: FRG1 expression reporter modulators in myotubes – cell-based, C2C12 myotubes, firefly/Renilla luciferase, luminescence, FRG1 inhibition for FSHD, primary screen (AID 1084). As to conditions: FRG1 promoter luciferase, higher = more signal, called active from +8 up or from −8 down.
As to `[N-]=[N+]=NCc1ccccc1[C@@H]1OC(c2ccc(OCCCO)cc2)=N[C@]1(Cc1ccccc1)C(=O)NCCN1CCOCC1`, the z-score was 0.106 (inactive).
As to `COc1cc(C(O)C2C=CC3C(=O)N(Cc4ccccc4)C(=O)C3N2n2cnnc2)cc(OC)c1OC` (configuration not stated), the z-score is -1.7 (inactive).
In the case of `C=CCN1C(=O)[C@@]2(O[C@@H](CCO)[C@H]([Si](C)(C)c3ccc(OC)cc3)[C@H]2C)c2cc(N3CCOC3=O)ccc21`, the z-score is -1.66 (inactive).
For `CC(C)[C@H]1NC(=O)[C@@]23C(=O)N[C@@H](Cc4ccccc4)C2[C@H](C)[C@@]2(C)O[C@H]2C3/C=C/C/C=C\CNC(=O)[C@H](Cc2ccccc2)NC1=O` (some centres not stated), the z-score was 0.304 (inactive).
The same measure, in the same setting: for `O=C1C2C=CC(C(O)c3ccco3)N(Nc3ccccc3)C2C(=O)N1c1ccccc1` (configuration not stated) the value was 0.64 (inactive).
In the case of `CC(C)C[C@@H]1NC(=O)[C@@]23C(=O)N[C@@H](Cc4ccccc4)C2[C@H](C)[C@@]2(C)O[C@H]2C3/C=C/C/C=C\CNC(=O)[C@@H](C)NC1=O` (some centres not stated), the z-score was 0.677 (inactive).
On to `CCN(CC)c1ccc(N2CC=CC34O[C@@H]5/C=C\CCC(C)OC(=O)C5[C@H]3C(=O)N(C(C)CO)[C@@H]4C2=O)cc1` (some centres not stated), for which the z-score is 0.355 (inactive).
Take `CO[C@H]1O[C@H](CO)[C@@H](OC(=O)c2ccc(Br)cc2)[C@@H]2OC(=O)[C@H](Cc3ccccc3)C/C=C/C[C@@H](Cc3ccccc3)C(=O)O[C@@H]12`: the z-score was -0.215 (inactive).
Same read-out and setting: for `CC(C)C(CO)N1C(=O)[C@@H]2[C@H]3C(=O)OCC=C[C@H]3OC23C=CCN(C(C)(C)C)C(=O)[C@@H]13` (some centres not stated) the value was -0.221 (inactive); for `[N-]=[N+]=Nc1ccccc1C[C@]1(C(=O)O)N=C(c2ccc(OCCCO)cc2)O[C@H]1c1ccccc1N=[N+]=[N-]`, -1.57 (inactive).
As for `C=C(/C(=C/C[C@@H](OC(=O)c1ccncc1)c1cccc(OCCO)c1)c1cnc2ccccc2c1)C(C)C`, the z-score was 2.61 (inactive).
Regarding `CCCNC(=O)[C@@]1(Sc2ccc(C)cc2)CC(=O)N(C(C)C)[C@@H]1c1ccc(CO)cc1I`, the z-score is -0.733 (inactive).
For `C=CCNC(=O)[C@@H]1[C@H]2C(=O)O[C@H](c3ccccc3)[C@H](c3ccccc3)N2[C@H](c2ccc(OCCO)cc2)[C@@]12C(=O)N(C(=O)OCCOC)c1ccc(C#CCCO)cc12`, the z-score is -0.0789 (inactive).
As for `CCCCCCCCCCC(O)C1C=CC2C(=O)N(c3ccccc3)C(=O)C2N1Nc1ccccc1F` (configuration not stated), the z-score is 0.15 (inactive).
`COC(=O)C1N=C(c2ccc(OCCCO)cc2)N(c2ccccc2)O1` (configuration not stated): the z-score is 2.35 (inactive).
Take `COC(=O)[C@@]1(Cc2ccc(F)cc2)[C@H]2c3cc(C(=O)N4CCCC4)n(C)c3C[C@H]2CN1C(=O)c1ccccc1`: the z-score is -0.234 (inactive).
On to `O=C1C2C=CC(C(O)C=Cc3ccc([N+](=O)[O-])cc3)N(Nc3ccccc3)C2C(=O)N1c1ccccc1` (configuration not stated), for which the z-score is -0.028 (inactive).

The next assay in a line: small molecules captured by biotinylated probe aFST – biochemical, small-molecule microarray, fluorescence 635/667, stem cell growth factor project, primary screen (AID 1086).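 Also: score merges 667 nm fluorescence with signal-to-noise of each printed compound spot.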 As to conditions: higher = more signal.
`CCOC(=O)C=Cc1cc(F)ccc1O` registered a composite z-score of -0.0919.
On to `[N-]=[N+]=Nc1ccccc1[C@@H]1OC(c2ccc(OCCCO)cc2)=N[C@]1(Cc1ccccc1)C(=O)NCc1ccccc1`, for which the composite z-score was 1.21.
Turning to `Cc1ccccc1C(O)C1C=CC2C(=O)NC(=O)C2N1Nc1ccc(Cl)cc1Cl` (configuration not stated), the composite z-score was determined as 0.504.
`COc1ccc([Si](C)(C)[C@H]2[C@H](CCO)O[C@@]3(C(=O)N(Cc4ccccc4)c4ccc(N5CCOC5=O)cc43)[C@@H]2C)cc1` gave a composite z-score of 0.135.
`COCC1C2CC[C@H]3C(OCc4ccc(OC)cc4)OC[C@]4(C)[C@H]3C2=C(CN4C(=O)OC(C)(C)C)[C@H](C)C1COC` (some centres not stated) gave a composite z-score of 0.993.
In turn, `COCCOC(=O)N1C(=O)[C@@]2(c3cc(C#CC4(O)CCCCCC4)ccc31)[C@H](C(=O)N1CCN(c3ncccn3)CC1)[C@H]1C(=O)O[C@H](c3ccccc3)[C@H](c3ccccc3)N1[C@@H]2c1ccccc1OCCO` yielded a composite z-score of 0.474.
The same measure, in the same setting: for `COc1ccc(C(=O)Nc2cccc(CN3C(=O)[C@@]4(O[C@@H](CC(=O)N(CCO)Cc5ccccc5)[C@H]([Si](C)(C)c5ccc(OC)cc5)[C@H]4C)c4ccccc43)c2)cc1` the value was -0.141.
The compound `COCCOC(=O)N1C(=O)[C@@]2(c3cc(C#CCNC(N)=O)ccc31)[C@H](c1ccc(O)cc1)N1[C@H](c3ccccc3)[C@H](c3ccccc3)OC(=O)[C@H]1[C@@H]2C(N)=O` displayed a composite z-score of -0.567.
For `O=C1C2C=CC(C(O)c3cccc(O)c3)N(Nc3ccccc3)C2C(=O)N1c1ccccc1` (configuration not stated), the composite z-score stood at 0.35.
Consider `COc1ccc([Si](C)(C)[C@@H]2[C@@H](CC(=O)N3Cc4ccccc4C[C@H]3CO)O[C@]3(C(=O)N(c4ccccc4)c4ccccc43)[C@H]2C)cc1`, for which the composite z-score was 1.43.
Compound `COc1ccc(C(O)C2C=CC3C(=O)N(c4ccccc4)C(=O)C3N2Nc2ccccc2F)cc1` (configuration not stated) showed a composite z-score of 0.115.
In turn, `COCCOC(=O)N1C(=O)[C@@]2(c3cc(C#CCC(C(=O)OC)C(=O)OC)ccc31)[C@H](c1ccc(O)cc1)N1[C@H](c3ccccc3)[C@H](c3ccccc3)OC(=O)[C@H]1[C@@H]2C(=O)NC[C@H](O)c1ccccc1` had a composite z-score of 0.169.
Regarding `COCC(=C=CC[C@H](O)c1cccc(OCCO)c1)C[C@H](O)COCc1ccccc1`, the composite z-score turned out to be 0.256.
`C=C(C)[C@@H]1CC=C(C(O)C2C=CC3C(=O)N(c4ccccc4)C(=O)C3N2Nc2ccc(C#N)cc2)CC1` (some centres not stated) came in with a composite z-score of 1.53.
In turn, `COc1ccc(NC(=O)O[C@H]2[C@@H]3OC(=O)[C@H](Cc4cccc(Br)c4)C/C=C/C[C@@H](Cc4cccc(Br)c4)C(=O)O[C@H]3[C@@H](OC)O[C@@H]2CO)cc1` showed a composite z-score of 0.421.
Still for that read-out and setting: for `C=C(/C(=C/C[C@H](OC(=O)c1ccncc1)c1cccc(OCCO)c1)c1cnc2ccccc2c1)C(C)C` the value was 0.157; for `CS(=O)(=O)CCOC(=O)C1=CC(CCCO)=CC(C2CC2)N(Cc2cccc(OC(F)(F)F)c2)C=C1C(=O)OCCS(C)(=O)=O` (configuration not stated), 0.0187; for `NC(=O)[C@H]1[C@@H]2C(=O)O[C@@H](c3ccccc3)[C@@H](c3ccccc3)N2[C@@H](c2ccc(O)cc2)[C@]12C(=O)Nc1ccc(C#CC3=CCCCC3)cc12`, 0.0569.
For `[N-]=[N+]=NCc1ccccc1[C@@H]1OC(c2ccc(OCCCO)cc2)=N[C@]1(Cc1ccccc1)C(=O)NCCN1CCOCC1`, the composite z-score worked out at 1.09.
Same read-out and setting: the same measure for `COc1cc(C(O)C2C=CC3C(=O)N(Cc4ccccc4)C(=O)C3N2n2cnnc2)cc(OC)c1OC` (configuration not stated): 0.39; for `C=CCN1C(=O)[C@@]2(O[C@@H](CCO)[C@H]([Si](C)(C)c3ccc(OC)cc3)[C@H]2C)c2cc(N3CCOC3=O)ccc21`: 0.162; for `CC(C)[C@H]1NC(=O)[C@@]23C(=O)N[C@@H](Cc4ccccc4)C2[C@H](C)[C@@]2(C)O[C@H]2C3/C=C/C/C=C\CNC(=O)[C@H](Cc2ccccc2)NC1=O` (some centres not stated): 0.353.
Compound `O=C1C2C=CC(C(O)c3ccco3)N(Nc3ccccc3)C2C(=O)N1c1ccccc1` (configuration not stated) came in with a composite z-score of 0.225.
Compound `CC(C)C[C@@H]1NC(=O)[C@@]23C(=O)N[C@@H](Cc4ccccc4)C2[C@H](C)[C@@]2(C)O[C@H]2C3/C=C/C/C=C\CNC(=O)[C@@H](C)NC1=O` (some centres not stated) gave a composite z-score of -0.414.
Regarding `CCN(CC)c1ccc(N2CC=CC34O[C@@H]5/C=C\CCC(C)OC(=O)C5[C@H]3C(=O)N(C(C)CO)[C@@H]4C2=O)cc1` (some centres not stated), the composite z-score was -0.293.
As to `CO[C@H]1O[C@H](CO)[C@@H](OC(=O)c2ccc(Br)cc2)[C@@H]2OC(=O)[C@H](Cc3ccccc3)C/C=C/C[C@@H](Cc3ccccc3)C(=O)O[C@@H]12`, the composite z-score was -0.024.
As for `CC(C)C(CO)N1C(=O)[C@@H]2[C@H]3C(=O)OCC=C[C@H]3OC23C=CCN(C(C)(C)C)C(=O)[C@@H]13` (some centres not stated), the composite z-score was -0.346.
`[N-]=[N+]=Nc1ccccc1C[C@]1(C(=O)O)N=C(c2ccc(OCCCO)cc2)O[C@H]1c1ccccc1N=[N+]=[N-]` yielded a composite z-score of 0.992.
In turn, `C=C(/C(=C/C[C@@H](OC(=O)c1ccncc1)c1cccc(OCCO)c1)c1cnc2ccccc2c1)C(C)C` had a composite z-score of 0.573.
`CCCNC(=O)[C@@]1(Sc2ccc(C)cc2)CC(=O)N(C(C)C)[C@@H]1c1ccc(CO)cc1I` registered a composite z-score of -0.433.
Compound `C=CCNC(=O)[C@@H]1[C@H]2C(=O)O[C@H](c3ccccc3)[C@H](c3ccccc3)N2[C@H](c2ccc(OCCO)cc2)[C@@]12C(=O)N(C(=O)OCCOC)c1ccc(C#CCCO)cc12` displayed a composite z-score of 0.273.
`CCCCCCCCCCC(O)C1C=CC2C(=O)N(c3ccccc3)C(=O)C2N1Nc1ccccc1F` (configuration not stated) gave a composite z-score of -0.08.
Same read-out and setting: for `COC(=O)C1N=C(c2ccc(OCCCO)cc2)N(c2ccccc2)O1` (configuration not stated) the value was 0.897.
Compound `COC(=O)[C@@]1(Cc2ccc(F)cc2)[C@H]2c3cc(C(=O)N4CCCC4)n(C)c3C[C@H]2CN1C(=O)c1ccccc1` came in with a composite z-score of 0.951.
Turning to `O=C1C2C=CC(C(O)C=Cc3ccc([N+](=O)[O-])cc3)N(Nc3ccccc3)C2C(=O)N1c1ccccc1` (configuration not stated), the composite z-score is 1.22.
